The list is not random: actives were taken first. Their share in the collection is about 0.65%.
NS1 function inh – qHTS Assay for Inhibitors of Influenza NS1 Protein Function; Potency, µM (doses to about 46.1 µM), for the others: at the highest dose activity, positive = more growth; actives 0.4% (n = 270,000); AID 2326, 2010; note: potency is the fitted concentration of half-maximal effect; actives are rising curves; nearly all actives have a fitted effect of over 50% in size
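Recovery from NS1-induced slow growth read by OD600 in budding yeast switched to galactose assay medium (pH 6.0, -URA) at 1:100 dilution. Compound 23 nl per well; the matching strain lacking NS1 serves as control.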
SARS PLpro yeast-1 – qHTS of Yeast-based Assay for SARS-CoV PLP; Potency, µM (highest dose often 32.9 µM), for the others: top-dose activity, positive = growth rescue, hits mostly activators; S. cerevisiae expressing SARS-CoV PLpro, growth rescue; actives 0.19% (n = 330,000); note: potency is the fitted concentration of half-maximal effect; 0% is about no effect; nearly all actives have a fitted effect of over 55% in size
AMA1 RON2 block – qHTS for Inhibitors of AMA1-RON; Towards Development of Antimalarial Drug Lead: Primary Screen; actives 0.2% (n = 360,000); Plasmodium falciparum AMA1 (3D7) - RON2 peptide interaction; AID 720542, 2013; Potency, µM (top dose mostly 58.2 µM), inactives show at the highest dose activity change, negative = inhibition, actives largely listed as inhibitors; AlphaScreen AMA1-biotinylated RON2 peptide binding; active = well fitted inhibition curve with a large enough effect; inconclusive = small, poorly fitted or top-dose-only effect; inactive = no such curve, though single readings can be large or run the other way;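 note: potency is the fitted concentration of half-maximal effect; 0% = vehicle wells and -100% = peptide control; nearly all actives have a fitted effect of over 45% in size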
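AMA1 (3D7) with his tag at 25 nM final met compounds first, then biotinylated RON2 peptide at 25 nM; detection used donor plus acceptor beads, 10 µg/mL apiece, read by AlphaScreen after 30 min at room temperature.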
SARS PLpro yeast-2 – qHTS of Yeast-based Assay for SARS-CoV PLP: Hit Validation; AID 652038, 2013; actives 19% (n = 1,000); shares compounds with SARS PLpro yeast-1; yeast expressing SARS-CoV PLpro, growth phenotype rescue; calls only; call rule not given here
The depositor's hits bear a star; i = inactive; u = inconclusive; x = no result given; + = active, no number; [ ] = dose if it differs, or a comment. Unless noted, calls come from the whole dose curve.

SMILES | NS1 function inh | SARS PLpro yeast-1 | AMA1 RON2 block | SARS PLpro yeast-2
Nc1ccc(Br)c2cccnc12 | -7% | 0% | 21% | x
c1ccc(-c2nnc(-c3ccco3)o2)cc1 | -63% | -4% | -9% | x
C/C(=N\NC(N)=O)c1ccc(Cl)s1 | -1% | -3% | 18% | x
COC(=O)CCCC1=CC2=CC(=O)C(C)(OC(=O)c3cccs3)C(=O)C2=CN1CCc1ccccn1 (configuration not stated) | 1% | 1% | 7% | x
O=C(O)c1cc(S(=O)(=O)NC(CO)C(O)c2ccc([N+](=O)[O-])cc2)ccc1Br (configuration not stated) | 19% | 10% | 0% | x
Cc1cc[c]([Sb]2[O]C([C@H](O)[C@H](O)C(=O)O)[C@@H](CO)[O]2)cc1 (some centres not stated) | 2% | x | x | x
Cc1cnc(CNC(=O)C2CCC(=O)N(Cc3ccc(Cl)cc3)C2)[nH]1 (configuration not stated) | 2% | 28% | 10% | x
COC(=O)c1c(C)[nH]c(C(=O)OCC(=O)c2ccc(C)s2)c1C | x | -26% | -18% | x
Cc1cccc(C)c1N1C(=O)CC(N2CCN(S(=O)(=O)c3ccccc3F)CC2)C1=O (configuration not stated) | x | -9% | -5% | x
COc1ccc(N=Nc2ccc(O)c3ncccc23)cc1 | 17% | 2% | 56% | x
C[C@@H]1C[C@H]2[C@@H]3CCC4=CC(=O)C=C[C@]4(C)[C@@]3(F)[C@@H](O)C[C@]2(C)[C@@]1(O)C(=O)CO | x | -10% | 0% | x
COCC(=O)N1CCC(Oc2ccc(C(=O)N3C[C@H]4CC[C@H]3C4)cc2)CC1 | 5% | 19% | 4% | x
O=C1/C(=C\c2ccco2)SC(=S)N1c1ccc(O)cc1 | -29% | x | -22% | i
CCN1CCCc2cc(CN(CCN3CCOCC3)C(=S)Nc3ccc(C)cc3)ccc21 | x | 0% | -18% | x
O=C(CCN1C(=O)/C(=C\C=C\c2ccccc2)SC1=S)Nc1ccc(C(=O)O)cc1 | 17% | -7% | -18% | x
CCOc1ccc(S(=O)(=O)NCCC(=O)Nc2cccc(C(=O)OC)c2)cc1 | -8% | 1% | 6% | x
COc1ccccc1N1CCN(/N=C/c2ccc([N+](=O)[O-])cc2)CC1 | 19% | 18% | -11% | x
C/C=C/c1ccc(OCCCNC(C)CC)c(OC)c1 (configuration not stated) | 1% | 22µM* | 20µM* | i
O=C(NN=Cc1c(O)ccc2ccccc12)c1ccncc1 | x | x | -5% | x
COc1ccc(NC(=O)CC2C(=O)N(CCc3ccccc3)C(=S)N2Cc2cccnc2)cc1 (configuration not stated) | -33% | -26% | -12% | x
CCN(CC)S(=O)(=O)c1cccc(NC(=O)/C=C/c2cccc([N+](=O)[O-])c2)c1 | -1% | 20µM* | -11%[11.6 µM] | u
O=C1C=CC(=O)N1Nc1ccc(Br)cc1 | 10% | u | -21% | i
N#Cc1ccc2c(c1)C[C@]1(CCCCN3C(=O)c4ccccc4C3=O)Oc3c(c(=O)oc4ccc(F)cc34)C2O1 | 14% | -13%[6.58 µM] | x | x
CCN1CCN(CC(=O)c2ccc(OC)cc2)CC1 | x | 0% | -1% | x
C=CCn1c(O)c(N=NC(=S)Nc2cccc(C)c2)c2ccccc21 | u | u | -30% | +
SMILES | NS1 function inh | SARS PLpro yeast-1 | AMA1 RON2 block | SARS PLpro yeast-2
C/C(=N\NC(=O)c1ccccc1)c1c(C)[nH]n(-c2ccccc2)c1=O | -33% | 6.3µM* | 94% | i
Cc1cccc2sc(NNC(=O)c3ccc(S(=O)(=O)N4CC(C)CC(C)C4)cc3)nc12 (configuration not stated) | 9% | 4µM* | 40% | +
Cc1c(NC(=O)CSc2ccc(Cl)cc2)cccc1-c1nc2ncccc2o1 | -51% | u | 0% | u
Clc1cccc(N2CCN(Cc3ccc(Br)o3)CC2)c1 | -27% | -9% | -12% | x
C#CCN(C[C@H]1[C@H](OC(=O)NCc2ccccc2)[C@H](OC(=O)NCc2ccccc2)C[C@H]2C(=O)N(c3ccccc3)C(=O)[C@@H]12)S(=O)(=O)c1ccc(C)cc1 | x | x | 5% | x
CCC1CCCN1Cn1cnc2c([nH]c3ccc(Cl)cc32)c1=O (configuration not stated) | 0% | 11% | 11% | x
OC[C@@H]1CN(Cc2ccncc2)C[C@H](n2cnc3c(NCc4ccco4)ncnc32)O1 | x | x | 1% | x
COCCn1nnnc1C(c1cc2cc(C)ccc2[nH]c1=O)N1CCN(C2CCCCC2)CC1 (configuration not stated) | 2% | 8% | 11% | x
Clc1nc2sccn2c1/C=N/n1cnc2ccccc21 | -10% | u | 2% | i
CC(C)CN(C(=O)COC(=O)c1ccc(Br)cc1)c1c(N)n(Cc2ccccc2)c(=O)[nH]c1=O | x | 1% | 0% | x
O=c1c2c3c(sc2nc2n1CCCCC2)CCCC3 | -12% | 4.5µM* | -10% | i
COc1ccc(C(=O)OCC(=O)N2CCc3ccccc3C2)cc1OC | x | -1% | -4% | x
CSc1ccccc1OCc1cc(C(=O)NCC(C)Oc2cccnc2)no1 (configuration not stated) | x | x | -4% | x
CNC(=O)c1ccc(-c2sc3nc(N4CCOCC4)c4c(c3c2N)CC(C)(C)OC4)o1 | 21% | 3% | -14% | x
CCCCNC(=S)N/N=C/c1cc(C)ccc1C | -3% | u | -7% | x
CCc1nc2ccc(C(=O)NC3CCN(C)CC3)cn2c1N(C)CCC(C)C | x | x | 0% | x
COc1nc(Nc2ccc(C(C)C)cc2)nc(OC)n1 | -12% | u | -10% | i
CCOC(=O)c1ccc(-c2ccc(C3Nc4ccccc4C(=O)N3O)o2)cc1 (configuration not stated) | -29% | 5µM* | 36% | u
CCn1nc(CC(=O)Nc2nnc(CC(=O)N3CCOCC3)s2)c2ccccc2c1=O | -2% | 0% | 11% | x
CC(C)NC(=S)N/N=C/c1ccc2c(c1)OCCO2 | 3% | 16µM* | 14% | +
O=Cc1c(Sc2ccccn2)nc2ccccn2c1=O | 2% | -4% | 0% | x
O[C@@H]1CN(CC2CCCCC2)[C@@H](c2ccc(Cl)cc2)C[C@H]1n1cc(-c2ccc(F)cc2)nn1 | x | x | -4% | x
Cc1cc(/C=C2/NC(=O)N(Cc3ccccc3F)C2=O)c(C)n1C(C)C | -4% | u | -24% | i
CCCN1CCN(C(=O)c2noc3c2COc2ccc(C)cc2-3)CC1 | 2% | u | -2% | i
CCOc1ccc(NC(=O)C2CCCN(c3nc(C)cc(C)n3)C2)cc1 (configuration not stated) | 1% | 0% | 1% | x
CC(Oc1ccc(Br)cc1)C(=O)N(Cc1ccccc1)c1c(N)n(Cc2ccccc2)c(=O)[nH]c1=O (configuration not stated) | x | x | 3% | x
COc1ccc(C)cc1NC(=O)CN(C)S(=O)(=O)c1cccs1 | -3% | 2% | -3% | x
COC(=O)C1=C(C)N(Cc2ccccc2)C(=NCc2ccc(OC)cc2)N[C@H]1c1ccc(Br)cc1 | 12% | 3% | x | x
CC(=O)Nc1cccc(C(=O)OCc2ccc(C(=O)Oc3ccc(Cl)cc3)cc2)c1 | 4% | u | -4% | i
CO[C@@H]1/C=C\O[C@]2(C)Oc3c(C)c(O)c4c(O)c(cc(O)c4c3C2=O)NC(=O)/C(C)=C\C=C/[C@H](C)[C@@H](O)[C@H](C)[C@H](O)C(C)[C@H](OC(C)=O)[C@@H]1C (some centres not stated) | -11% | x | x | x

Screens from PubChem.
